Bioassay records as filed in PubChem BioAssay.
Sampled rows, rich in hits. Any-hit rate of the full collection: about 10%.
RORgamma inh = inhibitors of mouse ROR gamma transcriptional activity; AID 2551; Potency, µM (titrated, usually from 53.6 µM), actives largely listed as inhibitors; P51450; 5.4% of 310,000 active; Drosophila S2 Gal4-RORgamma UAS-luciferase reporter, 20 h; further: nearly all actives have a fitted effect of over 60% in size
Target sequence (P51450 whole entry, looked up, the tested form may be a part): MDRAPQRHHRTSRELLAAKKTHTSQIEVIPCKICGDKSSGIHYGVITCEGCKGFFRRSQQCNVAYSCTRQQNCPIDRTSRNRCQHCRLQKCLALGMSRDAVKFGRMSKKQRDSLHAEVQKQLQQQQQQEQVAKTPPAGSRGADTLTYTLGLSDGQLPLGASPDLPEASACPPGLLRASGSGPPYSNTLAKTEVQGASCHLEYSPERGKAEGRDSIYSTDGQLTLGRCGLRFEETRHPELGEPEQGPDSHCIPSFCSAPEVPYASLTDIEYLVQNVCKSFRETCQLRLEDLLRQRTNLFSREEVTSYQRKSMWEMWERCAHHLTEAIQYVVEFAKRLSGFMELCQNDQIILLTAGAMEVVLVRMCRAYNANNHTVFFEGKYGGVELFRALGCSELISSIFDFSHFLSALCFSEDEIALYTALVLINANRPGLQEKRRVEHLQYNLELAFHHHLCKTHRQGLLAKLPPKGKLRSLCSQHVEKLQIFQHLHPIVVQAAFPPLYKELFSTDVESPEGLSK
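Luciferase reporter read in Schneider cells carrying Gal4-RORγ (mouse) and UAS-Photinus luciferase; cells given compound 1 h before 700 uM copper sulfate induction, then incubated 20 h at ambient temperature.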
Gal4-VP16 FLuc = counter-screen for ROR gamma inhibitors: Gal4-VP16 reporter | 3.5% of 310,000 active | Drosophila S2 Gal4-VP16 UAS-luciferase, luminescence, 20 h | Potency, µM (top dose mostly 53.6 µM), most hits filed as inhibitors;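 further: Gal4-VP16 expression switched on by copper sulfate through the metallothionein promoter; nearly all actives have a fitted effect of over 50% in size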
ELG1 DNA repair = ELG1-dependent DNA repair inhibition; Potency, µM (doses to about 46.1 µM), most hits filed as inhibitors; 2.3% of 330,000 active; HEK293T ELG1-luciferase reporter, luminescence, 16 h; DNA damage induced by 5-fluorouridine; further: nearly all actives have a fitted effect of over 55% in size
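In this reporter screen, reduction of luminescence relative to DMSO vehicle indicated activity. Compounds and 5-fluorouridine were added together to 2,000 cells per well, incubated for 16 hr at 37 °C, then developed with ONE-Glo.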
MCF10A rereplic = induces DNA re-replication in MCF 10a normal breast cells. MCF 10A DNA re-replication, Hoechst nuclear intensity, 48 h. AID 624296. 2.9% of 350,000 active. Potency, µM (series often up to 46.1 µM), actives largely listed as activators; further: nearly all actives have a fitted effect of over 50% in size
SW480 rereplic = inducers of DNA re-replication in SW480 colon cancer cells. SW480 DNA re-replication, Hoechst DNA content imaging, 48 h. Potency, µM (top dose mostly 46.1 µM), most hits filed as activators. 1.8% of 340,000 active; further: nearly all actives have a fitted effect of over 55% in size
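Cells (250 per well) received 23 nL compound or DMSO by pin tool and were kept 48 hr at 37 C, 5% CO2. Nuclei were then stained with Hoechst for 40 min and scanned for DNA content.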
Large screens that a line does not name were inactive. The call rests on the fitted dose curve; in most records, active means well fitted curve in the direction sought with a large enough effect; inconclusive means small, poorly fitted or top-dose-only effect, or another doubt; inactive means no such curve, though single readings can be large; an effect the other way counts as inactive or inconclusive.

Cc1ccccc1NC1=C/C(=N\S(=O)(=O)c2ccc(C(=O)O)cc2)c2ccccc2C1=O	RORgamma inh inconclusive, Gal4-VP16 FLuc inconclusive, ELG1 DNA repair 12µM, MCF10A rereplic 2.1µM, SW480 rereplic inconclusive
CC(C)OC(=O)CSc1ncnc2c1cnn2Cc1ccccc1	none
COc1ccc([N+](=O)[O-])cc1N(CC(=O)Nc1ccccc1C(=O)NC(C)C)S(C)(=O)=O	Gal4-VP16 FLuc inconclusive
CCC(COC)NC(=O)c1ccc(OC)c(OC2CCN(C(C)=O)CC2)c1 (stereo not given)	none
O=C(CNc1ccc(Br)cc1)NC(=O)NC1CCCCC1	none (no result: RORgamma inh, Gal4-VP16 FLuc)
O=C(NC(=S)NNC(=O)c1ccc(Cl)cc1Cl)c1cccnc1	RORgamma inh 13µM, Gal4-VP16 FLuc 20µM, MCF10A rereplic inconclusive
Cc1ccc(CNC(=O)C2CC3Cn4c(nc5ccccc54)C3N2C)o1 (stereo not given)	none (no result: RORgamma inh, Gal4-VP16 FLuc)
CSc1nsc(SCC(=O)Nc2cccc(NC(C)=O)c2)n1	ELG1 DNA repair inconclusive
O=C(OC(c1ccc(NS(=O)(=O)c2ccccc2)cc1)(C(F)(F)F)C(F)(F)F)c1ccccc1	RORgamma inh 14µM, Gal4-VP16 FLuc inconclusive, MCF10A rereplic 18µM, SW480 rereplic inconclusive
CC(=O)NCCNC(=O)c1ccc(Cn2c(=O)[nH]c3ccsc3c2=O)cc1	none
NC(=O)c1nsc(C(=O)N(CC(=O)NC2CCCC2)c2cccc(C(F)(F)F)c2)c1N	MCF10A rereplic 15µM, SW480 rereplic inconclusive
COc1ccc(C(C)(C)C)cc1S(=O)(=O)n1ccnc1C	none
C/C(=N\NC(=S)NCCc1ccccc1)c1ccc(C)cc1	RORgamma inh 2.8µM, Gal4-VP16 FLuc 5µM, ELG1 DNA repair inconclusive
CCC1(CC)N=C(c2ccccc2)C(=S)N1	RORgamma inh 3.55µM, Gal4-VP16 FLuc 11.2µM
Cc1ccc(-c2cnc(SCC(=O)N3CCCc4ccccc43)n2C)cc1	RORgamma inh 11µM
COc1ccc(-n2c(CNc3ccc(C)cc3)nnc2SCC(=O)Nc2nc(-c3ccccc3)cs2)cc1	ELG1 DNA repair inconclusive, MCF10A rereplic 15µM, SW480 rereplic inconclusive
CN1CCc2c(sc(NC(=O)c3ccc(S(=O)(=O)N4CCc5ccccc54)cc3)c2C(N)=O)C1	Gal4-VP16 FLuc inconclusive, ELG1 DNA repair inconclusive (no result: MCF10A rereplic, SW480 rereplic)
CN(C)CCNc1ncnc2c1sc1nc(N3CCOCC3)c3c(c12)CC(C)(C)SC3	Gal4-VP16 FLuc inconclusive, MCF10A rereplic 21µM, SW480 rereplic inconclusive
CCn1c(=O)cc(C(=O)OC)sc1=Nc1ccc(F)c(F)c1	RORgamma inh 22µM, Gal4-VP16 FLuc inconclusive, ELG1 DNA repair inconclusive, MCF10A rereplic inconclusive
Cc1noc(C)c1NC(=O)N(C)C[C@H]1Oc2c(NC(=O)C3CC3)cccc2C(=O)N([C@H](C)CO)C[C@@H]1C	none (no result: RORgamma inh, Gal4-VP16 FLuc)
CCN1CCN(Cc2ccc(NC(=O)c3cc(NC(=O)C(=O)c4c[nH]c5ccccc45)cc(OC)c3)cc2C(F)(F)F)CC1	RORgamma inh inconclusive, Gal4-VP16 FLuc inconclusive, MCF10A rereplic inconclusive, SW480 rereplic inconclusive
O=C1CC(N2CCCc3ccccc32)C(=O)N1c1ccccc1Cl (stereo not given)	none
COc1ccc(CCNc2nc(-c3ccncc3)cs2)cc1OC	ELG1 DNA repair inconclusive
COc1ccc(C(=O)N/N=C\c2ccoc2)cc1	ELG1 DNA repair inconclusive
CC(=O)N(CCc1ccccc1C)Cc1cc2ccc(C)cc2[nH]c1=O	ELG1 DNA repair 16µM, MCF10A rereplic inconclusive
S=c1[nH]c2cc(Cl)ccc2s1	RORgamma inh 13µM, Gal4-VP16 FLuc inconclusive
O=C(N/N=C/c1cccnc1)c1ccc(CN2c3cccc4cccc(c34)S2(=O)=O)cc1	ELG1 DNA repair 23.1µM
C=C1C(=O)C23CCC4C(C)(C(=O)OC)CCCC4(C)C2CCC1(O)C3 (stereo not given)	MCF10A rereplic 2.31µM, SW480 rereplic 1.16µM (no result: RORgamma inh, Gal4-VP16 FLuc, ELG1 DNA repair)
O=S(=O)(Nc1ccc2c(c1)OCO2)c1ccc(Br)s1	RORgamma inh inconclusive, MCF10A rereplic 18µM, SW480 rereplic inconclusive
CN(C)CCn1c2ccccc2c2nc3ccc([N+](=O)[O-])cc3cc21	RORgamma inh 7.9µM, Gal4-VP16 FLuc 11µM, ELG1 DNA repair inconclusive, SW480 rereplic inconclusive
COc1cccc(-c2cc3nc(-c4ccccc4)cc(N4CCCC(O)C4)n3n2)c1 (stereo not given)	ELG1 DNA repair 16µM, MCF10A rereplic 18µM, SW480 rereplic 15µM
OC1CCN(c2cc(-c3ccccc3)nc3cc(-c4ccc(F)cc4)nn23)CC1	ELG1 DNA repair 13µM
